Data: PubChem BioAssay (Tox21)
Inconclusive results are not listed. The source made the active and inactive calls. Unless noted, calls come from the whole dose curve; as a rule, active = well fitted curve in the direction sought with a large enough effect in the repeat runs; inconclusive = weak or mixed curves; inactive = no such curve, though single readings can be large; an effect the other way counts as inactive or inconclusive.

Tests used:
[1] = qHTS assay to identify small molecule agonists of the vitamin D receptor (VDR) signaling pathway - cell viability counter screen (AID 743224); note: series mostly up to about 63 µM; % is set by controls: 0 for no effect and ±100 for the full control effect; nearly all actives have a fitted effect of over 50% in size
Outline: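 Plated VDR-bla cells (4 h, 37C) received compound, incubated 16 h, then LiveBLAzer substrate 2 h RT; CellTiter-Glo added afterwards, luminescence read at 30 min.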

[2] = qHTS assay to identify small molecule antagonists of the vitamin D receptor (VDR) signaling pathway - cell viability counter screen (AID 743225); note: % is set by controls: 0 for no effect and ±100 for the full control effect; nearly all actives have a fitted effect of over 50% in size
Outline: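 Same-well multiplex: following 16 h treatment of HEK 293T cells carrying a UAS-driven beta-lactamase reporter with compound and agonist (3 nM final), and a 2 h FRET substrate step, CellTiter-Glo was added and luminescence read after 30 min.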

[3] = qHTS assay to identify small molecule agonists of the NFkB signaling pathway (AID 1159509; active = well fitted curve in the direction sought with a large enough effect in the signal ratio in the repeat runs, not every such curve was filed as active; the % refers to the signal ratio; note: series mostly up to about 61 µM; % is set by controls: 0 for no effect and ±100 for the full control effect)
Outline: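 NFkB-bla ME-180 cells with a beta-lactamase reporter under an NF-kB response element were plated overnight, treated with compounds in DMSO for 5 hr at 37 C, then loaded with FRET substrate for 1.5 hr at room temperature.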

[4] = qHTS assay to identify small molecule agonists of the endoplasmic reticulum stress response signaling pathway (AID 1159516; active = well fitted activation curve with a large enough effect in the signal ratio in the repeat runs, not every such curve was filed as active; the % refers to the signal ratio; note: % is set by controls: 0 for no effect and ±100 for the full control effect)
Outline: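 An ESRE-bla HeLa cell assay: compounds were pin-transferred from DMSO onto overnight-plated cells and left 5 hr at 37 C. Substrate was then loaded for 2 hr at room temperature before reading fluorescence at 460 nm and 530 nm.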

[5] = qHTS assay to identify small molecule agonists of the endoplasmic reticulum stress response signaling pathway - cell viability counter screen (AID 1159517; calls by dose curve;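 note: HeLa cells carrying an ER stress response element beta-lactamase reporter; series mostly up to about 61 µM; % is set by controls: 0 for no effect and ±100 for the full control effect; nearly all actives have a fitted effect of over 50% in size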)
Outline: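 Counter-screen wells were identical to the reporter wells. Cells were plated at 1,500 per well and dosed for 5 hr, then read for luminescence 30 min after CellTiter-Glo addition.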

[6] = biological target: Nuclear receptor ROR-gamma (Homo sapiens) (UniProt P51449); experiment: qHTS assay to identify small molecule antagonists of the retinoid-related orphan receptor gamma (ROR-gamma) signaling pathway (AID 1159521;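 note: CHO cells with doxycycline inducible ROR-gamma driving an RORE luciferase reporter; top concentration of the series differs between compounds; % is set by controls: 0 for no effect and ±100 for the full control effect; nearly all actives have a fitted effect of over 50% in size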)
Outline: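 Inducible-expression reporter assay: doxycycline (1 uM final) switched on RORγ in CHO cells bearing a ROR response element-luciferase construct, with test compounds present from 2 h beforehand. Decreased luminescence after 16 h defined antagonist activity.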

[7] = qHTS assay to identify small molecule agonists of the AP-1 signaling pathway - cell viability counter screen (AID 1159525; calls by dose curve; note: nearly all actives have a fitted effect of over 55% in size)
Outline: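 AP-1-bla ME-180 cells in Opti-MEM with 0.5% dialyzed FBS, compound exposure 5 h at 37 C in 15-point titration. Viability read in the same wells as ATP content by CellTiter-Glo luminescence, normalised to tetra-n-octylammonium bromide and DMSO controls.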

[8] = qHTS assay to identify small molecule agonists of the AP-1 signaling pathway (AID 1159526; calls by dose curve; note: % is set by controls: 0 for no effect and ±100 for the full control effect)
[9] = qHTS assay to identify small molecule antagonists of the retinoid-related orphan receptor gamma (ROR-gamma) signaling pathway - cell viability counter screen (AID 1159520)
Outline: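 Tet-on ROR gamma CHO cells were given compounds for 2 hr, then doxycycline hyclate at 1 uM final, and incubated 16 hr at 37 C. Viability was measured as ATP content by CellTiter-Glo luminescence.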

[10] = qHTS assay to identify small molecule agonists of the NFkB signaling pathway - cell viability counter screen (AID 1159515; calls by dose curve; note: series mostly up to about 61 µM; % is set by controls: 0 for no effect and ±100 for the full control effect; nearly all actives have a fitted effect of over 55% in size)
Outline: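 Using the same wells as the NFkB reporter read, ME-180 NFkB-bla cells given compounds for 5 hr were assessed for viability via CellTiter-Glo, with luminescence taken after a 30 min room-temperature incubation.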

O=S(=O)(O)c1cc(O)c2ccc(Nc3ccccc3)cc2c1
inactive: Potency [1] | outcome [2] | outcome [3] | outcome [4] | Potency [5] | outcome [6] | outcome [7] | outcome [8]

C[C@H](N)[C@H](O)c1cccc(O)c1
inactive: outcome [2] | outcome [3] | outcome [4] | Potency [5] | outcome [9] | outcome [6] | outcome [7] | outcome [8]

O=C1CC(c2ccc(Cl)cc2)CC(=O)N1
inactive: Potency [1] | outcome [2] | outcome [3] | outcome [4] | Potency [5] | outcome [9] | outcome [6] | outcome [7] | outcome [8]

Oc1cn2c(n1)Nc1ccc(Cl)c(Cl)c1C2
inactive: Potency [1] | outcome [2] | outcome [3] | outcome [4] | Potency [5] | activity, negative = cytotoxicity [9] -0.0979% [at 19 µM] | activation [8] 0.89% [at 15.8 µM]

Cc1cc(NC(=O)C2=C(O)c3ccccc3S(=O)(=O)N2C)no1
inactive: outcome [2] | outcome [3] | outcome [4] | Potency [5] | outcome [9] | outcome [6] | outcome [7] | outcome [8]

ClCCCl
inactive: Potency [1] | outcome [2] | outcome [3] | outcome [4] | Potency [5] | outcome [9] | outcome [6] | outcome [8]

CNS(=O)(=O)CCc1ccc2[nH]cc(C3CCN(C)CC3)c2c1
inactive: Potency [1] | outcome [2] | outcome [3] | outcome [4] | Potency [5] | outcome [9] | outcome [6] | outcome [8]

O=C(CS(=O)Cc1ccco1)NC/C=C\COc1cc(CN2CCCCC2)ccn1 (stereo unspecified)
inactive: Potency [1] | outcome [3] | outcome [4] | Potency [5] | outcome [9] | outcome [6] | outcome [8]

Cc1ccccc1N=O
inactive: outcome [2] | outcome [3] | outcome [4] | Potency [5] | outcome [9] | outcome [6] | outcome [7] | outcome [8]

COP(=O)(OC)OC(c1ccc(Cl)cc1)P(=O)(OC)OC (stereo unspecified)
inactive: Potency [1] | outcome [2] | outcome [3] | outcome [4] | Potency [5] | outcome [9] | outcome [6] | outcome [7] | outcome [8]

Cc1nc2n(c(=O)c1CCN1CCC(c3noc4cc(F)ccc34)CC1)CCC[C@H]2O
inactive: Potency [1] | outcome [2] | outcome [3] | outcome [4] | Potency [5] | activity, negative = cytotoxicity [9] 0.561% [at 19 µM] | activation [8] 6.23% [at 15.8 µM]

NS(=O)(=O)c1cc2c(cc1Cl)CN(C1CCCCC1)C2=O
inactive: Potency [1] | outcome [2] | outcome [3] | outcome [4] | Potency [5] | outcome [6] | outcome [7] | outcome [8]

CC(C)=O
inactive: outcome [3] | outcome [4] | Potency [5] | outcome [9] | outcome [6] | outcome [8]

O=C(O)c1cc(Br)c(O)c(Br)c1
inactive: Potency [1] | outcome [2] | outcome [3] | outcome [4] | Potency [5] | outcome [9] | outcome [6] | outcome [7] | outcome [8]

CCCC/C=C\CCCCCCCCCC=O
inactive: Potency [1] | outcome [2] | outcome [3] | outcome [4] | Potency [5] | outcome [6] | outcome [7] | outcome [8]

CCCCCCOC(=O)CC
inactive: Potency [1] | outcome [2] | outcome [10] | outcome [4] | Potency [5] | outcome [9] | outcome [7] | outcome [8]

CC1=CCC(C(C)C)=CC1
inactive: Potency [1] | outcome [2] | outcome [10] | outcome [4] | Potency [5] | outcome [7] | outcome [8]

BrCCCCCBr
inactive: Potency [1] | outcome [2] | outcome [10] | outcome [4] | Potency [5] | outcome [9] | outcome [7] | outcome [8]

C=C(C)C1CCC(C)(O)CC1 (stereo unspecified)
inactive: Potency [1] | outcome [2] | outcome [10] | outcome [4] | Potency [5] | outcome [9] | outcome [6] | outcome [7] | outcome [8]

CC(C)c1ccc2cc(C(C)C)ccc2c1
inactive: Potency [1] | outcome [10] | outcome [4] | Potency [5] | outcome [9] | outcome [6] | outcome [8]

CC(CN)CC(C)(C)CCN (stereo unspecified)
inactive: Potency [1] | outcome [10] | outcome [4] | Potency [5] | outcome [9] | outcome [6] | outcome [7] | outcome [8]

Oc1ccccc1-c1nnco1
inactive: Potency [1] | outcome [2] | outcome [10] | outcome [4] | Potency [5] | outcome [9] | outcome [6] | outcome [7] | outcome [8]

OCCC(F)(F)C(F)(F)C(F)(F)C(F)(F)C(F)(F)C(F)(F)C(F)(F)C(F)(F)F
inactive: Potency [1] | outcome [4] | Potency [5] | outcome [9] | outcome [6] | outcome [7] | outcome [8]

CN1CCN(CC(=O)N2c3ccccc3C(=O)Nc3cccnc32)CC1
inactive: activity change, negative = cytotoxicity [1] 0.894% [at 5.95 µM] | viability change, negative = cytotoxic [2] -0.964% [at 6.95 µM] | activity, negative = cytotoxic [10] 1.12% [at 6.95 µM] | activation [4] -0.546% [at 6.95 µM] | activity change, negative = cytotoxicity [5] -3.52% [at 6.95 µM] | activity change, negative = inhibition [6] 14.7% [at 8.39 µM] | viability change, negative = cytotoxic [7] 2.29% [at 6.97 µM] | activation [8] -1.4% [at 6.97 µM]

O=S(O)(O)=S
inactive: activity change, negative = cytotoxicity [1] -0.106% [at 5.95 µM] | viability change, negative = cytotoxic [2] 4.99% [at 6.95 µM] | activity, negative = cytotoxic [10] 0.146% [at 6.95 µM] | activation [4] 0.601% [at 6.95 µM] | activity change, negative = cytotoxicity [5] -2.33% [at 6.95 µM] | activity, negative = cytotoxicity [9] 8.82% [at 8.39 µM] | activity change, negative = inhibition [6] 6.6% [at 8.39 µM] | viability change, negative = cytotoxic [7] 1.76% [at 6.97 µM] | activation [8] 11.4% [at 6.97 µM]

CC(=O)CCCCn1c(=O)c2c(ncn2C)n(C)c1=O
inactive: Potency [1] | outcome [2] | outcome [4] | Potency [5] | outcome [9] | outcome [6] | outcome [7] | outcome [8]
